From PubChem
Pf Dd2 inh = Plasmodium falciparum Dd2 growth inhibition; P. falciparum Dd2 growth, SYBR Green, 72 h; Potency, µM (top dose mostly 28.9 µM), hits mostly inhibitors; actives 4.3% (n = 120,000); AID 1347417; active = well fitted inhibition curve with a large enough effect; also: nearly all actives have a fitted effect of over 65% in size
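Readout: SYBR Green fluorescence, 485 nm excitation, 535 nm emission, after ~16 h lysis at 37C. Before that, Dd2-infected red cells (2.5% hematocrit) grew 72 h with compound, 29 uM top final concentration.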
A number is an active result; [ ] = remark or other dose. This excerpt belongs to a sample that is enriched for hits.

`COc1ccc(Cn2c(C(=O)O)c(CNC3CCCC3)c3ccc(C)cc32)cc1` gave Pf Dd2 inh inactive.
COc1cccc(CCC(=O)N2CCc3nn(CC4CC4)c(=O)n3CC2)c1 was read as Pf Dd2 inh inactive.
C=CCn1cc2c3c(cccc31)[C@H](CC(C)C)N[C@H](C(=O)NCCCN1CCCC1=O)C2 was read as Pf Dd2 inh inactive.
`CCN1CCN(C2(C(=O)NCCc3ccccc3)Cc3ccccc3C2)CC1` gave Pf Dd2 inh 5.01µM.
For Cn1cnnc1CC1CCN(C(=O)c2cc3c([nH]c2=O)CCCC3)CC1 the results were Pf Dd2 inh inactive.
For CN(Cc1ccc(C(F)(F)F)cc1)Cc1cccn1C the results were Pf Dd2 inh inactive.
`CCN(CC)C(=O)N1CCC2(CC1)CC(N1CCN(c3ccccc3)CC1)CCO2` (stereo not drawn) gave Pf Dd2 inh inactive.
`CC(C)c1nc2c(c(-c3ccc(O)cc3)n1)CN(CC1CC1)CC2` gave Pf Dd2 inh inactive.
`Cc1nnc(-c2cc(-c3ccc(CO)cc3)ccn2)n1CCN1CCOCC1` gave Pf Dd2 inh inactive.
COc1ccc(CN2CCC3(CC2)CNc2ccccc2[S+](=O)([O-])N3)cc1 was read as Pf Dd2 inh inactive.
`CN(C)C(=O)c1ccc2cncn2c1` gave Pf Dd2 inh inactive.
Cc1oc(-c2ccccc2F)nc1Cn1c(SCc2ccccc2F)nc2ccncc21 was read as Pf Dd2 inh inactive.
For O=C1COc2ccc(NCc3cccs3)nc2CN1Cc1ccc(C(F)(F)F)cc1 the results were Pf Dd2 inh inactive.
`COc1ccccc1-c1[nH]nc2ncc(C(=O)N(C)c3ccccc3)nc12` gave Pf Dd2 inh inactive.
`COCCNC(=O)C1COC2(CCN(C(=O)c3ccc(F)cc3)CC2)N1C(=O)c1cccc(C)c1` (stereo not drawn) gave Pf Dd2 inh inactive.
For O=C1Nc2c(c(=O)[nH]c(=O)n2-c2ccc(F)cc2)C1(NS(=O)(=O)c1ccc(Cl)cc1)C(F)(F)F (stereo not drawn) the results were Pf Dd2 inh inactive.
Screening CCc1[nH]c2c(CNC(=O)C(C)O)cc(C)cc2c1C (stereo not drawn) returned Pf Dd2 inh inactive.
Screening O=C(NC1CCCN(c2nc3ncccc3o2)C1)c1ccccc1Cl (stereo not drawn) returned Pf Dd2 inh inactive.
COCCNc1ncccc1-c1noc([C@@H]2CCCN2Cc2ccccc2OC)n1 was read as Pf Dd2 inh 7.9µM.
O=C(C[C@@H]1CCNC[C@@H]1Cc1cc(-c2ccccc2)on1)N1CCOCC1 was read as Pf Dd2 inh inactive.
For Cc1ccc(C(=O)N2CCC(c3nc(-c4ccccc4)no3)C2)s1 (stereo not drawn) the results were Pf Dd2 inh inactive[5.79 µM].
`N#Cc1ccc(C(=O)NC2CCN(c3cc(-c4ccc(Cl)cc4)[nH]n3)C2)cc1` (stereo not drawn) gave Pf Dd2 inh 7.9µM.
O=C(CC1CCN(C(=O)Cc2cccc(F)c2)C1)NC1CC1 (stereo not drawn) was read as Pf Dd2 inh inactive.
`CCOC(=O)c1ccccc1NC(=O)c1cnn(-c2ccc(OC)cc2)c1C1CCN(C(=O)OC(C)(C)C)CC1` gave Pf Dd2 inh inactive.
Screening CCCCCC(=O)Nc1nc2c(s1)C[C@@H]1[C@](C)(CO)[C@H](O)CC[C@@]1(C)[C@@H]2CC(=O)NCc1ccccc1 returned Pf Dd2 inh inactive.
Screening C[C@@H]1CN(C2(C(=O)N[C@@H](C)C(N)=O)Cc3ccccc3C2)C[C@H](C)O1 returned Pf Dd2 inh inactive.
Cc1ccc(Cl)cc1NC(=O)Cn1c(N2CCCCC2)nc(C)c(C)c1=O was read as Pf Dd2 inh inactive.
O=C(c1ccc2c(c1)OCO2)N1CCC2(CC1)COc1ccccc1CN2 was read as Pf Dd2 inh 1.3µM.
For CSc1ccc2cc(CN3CC[C@@H](O)C3)c(-c3ccc(Cl)cc3)nc2c1 the results were Pf Dd2 inh 11.2µM.
Screening Cc1nc(C)c(CN(C)C2CCCN(CCc3ccccc3)C2)nc1C (stereo not drawn) returned Pf Dd2 inh inactive.
`CC(C)NC(=O)N1CCCCCNC(=O)CC1c1ccccc1` (stereo not drawn) gave Pf Dd2 inh inactive.
Screening Cc1nc2c(C(=O)NCCc3ccccc3)c[nH]n2c(=O)c1Cc1ccc(F)cc1Cl returned Pf Dd2 inh inactive.
Screening CCC(O)CNc1ccc(-c2nc(COC)no2)cn1 (stereo not drawn) returned Pf Dd2 inh inactive.
Screening Cc1ccccc1Cn1c(SCc2ccc(C(=O)NCc3cccs3)cc2)nc2ccncc21 returned Pf Dd2 inh 10µM.
N#Cc1cccc(C(=O)N2CCC(C(=O)N3CCCCCCNC(=O)CC3)CC2)c1 was read as Pf Dd2 inh inactive.
CC(C)c1nc2c(c(-c3ccc(O)cc3)n1)CN(Cc1cccc(C(F)(F)F)c1)CC2 was read as Pf Dd2 inh 2.51µM.
For COCCN1CCC(N2CCN(S(=O)(=O)c3ccc(C(F)(F)F)cc3)CC2)C1=O (stereo not drawn) the results were Pf Dd2 inh inactive.
c1cncc(Nc2cc3c(cn2)CN(Cc2ccc4[nH]ccc4c2)CCN3)c1 was read as Pf Dd2 inh 2.8µM.
CCC(=O)N1CCc2cc(Br)cc(S(=O)(=O)N3CCC(C(=O)Nc4ccc(OC)cc4)CC3)c21 was read as Pf Dd2 inh inactive.
CCOc1ccc(-c2cnc(-c3cnc(CC)nc3)[nH]2)cc1OCC was read as Pf Dd2 inh 10µM.
CCOc1ccc(NC(=O)Cn2c(C)cc3nc4n(c(=O)c32)CCC4)cc1 was read as Pf Dd2 inh inactive.
Screening CC(C)(C)OC(=O)N1CC(NCc2ccc(-c3ccc(OC(F)(F)F)cc3)cc2)C1 returned Pf Dd2 inh 10µM.
Screening COCc1nncn1C1CCN(S(=O)(=O)c2cc(F)ccc2OC)CC1 returned Pf Dd2 inh inactive.
For Cc1ccccc1C(CC(=O)NCc1cccnc1)c1ccccc1 (stereo not drawn) the results were Pf Dd2 inh inactive.
For CN1CCCCCC(O)c2cc(C(=O)NCc3cccc(C(F)(F)F)c3)ccc21 (stereo not drawn) the results were Pf Dd2 inh 10µM.
Screening CCOc1ccccc1NC(=O)C1CN(S(=O)(=O)C2CC2)CC12CCCCC2 (stereo not drawn) returned Pf Dd2 inh inactive.
For CCCOc1ccc(CN2C[C@@H](CO)[C@H](c3ccccn3)C2)cc1 the results were Pf Dd2 inh 2.8µM.
For CN1C[C@H](O)C[C@H]1c1nnc2n1CCN(Cc1ccccc1)C2 the results were Pf Dd2 inh inactive.
For CC(C)Oc1cccc2c1c(NC(=O)C1CCN(C)C1)nn2Cc1ccccc1 (stereo not drawn) the results were Pf Dd2 inh 2.2µM.
COc1ccccc1CNc1nc2ccccc2c2nc(-c3cccnc3)nn12 was read as Pf Dd2 inh inactive.
`CCOc1ccc(S(=O)(=O)c2c(C(=O)c3ccc(CC)cc3)cnc3ccc(C)cc23)cc1` gave Pf Dd2 inh inactive.
Screening COc1ccc(C(=O)N2CCc3ccc(C(=O)NCc4cccc(OC)c4)cc32)cc1 returned Pf Dd2 inh inactive.
Screening COc1ccc(-c2noc([C@@H](C)NC(C)=O)c2C(=O)O)cc1 returned Pf Dd2 inh inactive.
`CN(C)c1ncnc2sc3c(c12)CCN(Cc1ccncc1)C3` gave Pf Dd2 inh inactive.
`CC(C)C(=O)N[C@H]1[C@H](O)[C@H](O)C[C@@H]1c1ccc(N2CCOCC2)nc1` gave Pf Dd2 inh inactive.
